# Data published in PubChem BioAssay AID720690 (Broad Institute, 2013).
# Results with a measured potency or affinity are listed apart. Calls of active or inactive are those of the source.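 How the source made its calls: active means every repeat run showing a signal drop whose fitted half-maximal concentration is at most twice the top tested concentration; inconclusive means repeat runs disagree, or flat partial drop, or poor fit; inactive means the rest.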
# Assay: HEK293T cytotoxicity, dose response, cytotoxicity control for miR-122 modulator project, cell-based, activator set, cherry-pick (AID 720690)
# Details: HEK293T viability, CellTiter-Glo luminescence, 48 h; series mostly up to 26 µM
row,SMILES,outcome
1,COc1ccc(NC(=O)Cn2nnc(C(=O)NCc3ccccc3OC)c2N)cc1Cl,inactive
2,O=C(Cc1cccnc1)N1[C@@H](CO)[C@@H]2c3ccccc3NC[C@@H]21,inactive
3,COc1ccc(S(=O)(=O)N(C)C[C@@H]2Oc3cc(-c4cccc(F)c4)ccc3S(=O)(=O)N([C@@H](C)CO)C[C@H]2C)cc1,inactive
4,O=C(NC[C@H]1[C@H](c2ccccc2)[C@H](CO)N1CC1CCCC1)c1ccncc1,inactive
5,C/C=C/c1ccc([C@@H]2[C@@H](CO)N[C@@H]2CN(C(=O)C2CCCC2)C(C)C)cc1,inactive
6,Cc1oc(-c2ccc(Cl)cc2)nc1CN1CCCC(C(=O)NCc2ccco2)C1 (centres undefined),inactive
7,CCCNC(=O)C[C@@H]1CC[C@@H]2[C@H](COc3ccc(NC(=O)c4cc(F)cc(F)c4)cc3C(=O)N2C)O1,inactive
8,COCCNC(=O)C[C@H]1CC[C@@H]2[C@@H](COc3ccc(NS(=O)(=O)c4ccc(Cl)cc4)cc3C(=O)N2C)O1,inactive
9,c1ccc(-c2nnc3n2CCCC3)cc1,inactive
10,CN1C(=O)c2cc(NC(=O)c3cc(F)cc(F)c3)ccc2OC[C@@H]2O[C@@H](CC(=O)O)CC[C@@H]21,inactive
11,CO[C@@H]1CN(C)C(=O)c2ccc(NC(C)=O)cc2OC[C@@H](C)N(C(=O)c2ccccc2F)C[C@H]1C,inactive
12,O=CN1CCN(C(=O)c2ccccc2F)CC1,inactive
13,COc1cccc(NC(=O)N2[C@H](CO)[C@@H](c3ccccc3)[C@H]2CNCC(C)C)c1,inactive
14,O=C(Nc1ccccc1)N1C[C@@H]2[C@H](c3ccccc31)[C@H](CO)N2Cc1cocn1,inactive
15,CC(=O)Nc1ccc(S(=O)(=O)Nc2ccc(S(=O)(=O)Nc3nc(C)cc(C)n3)cc2)cc1,inactive
16,C[C@H](CO)N1C[C@H](C)[C@@H](CN(C)C(=O)C2CCOCC2)Oc2cc(C#Cc3ccncc3)ccc2S1(=O)=O,inactive
17,Cc1ccc(C(=O)n2nc(-c3ccccc3)nc2NCc2ccco2)cc1,inactive
18,O=C(Nc1ccccc1F)N1[C@H](CO)[C@@H]2c3ccccc3NC[C@@H]21,inactive
19,CCC(=O)N(C)C[C@H]1Oc2cc(C#Cc3ccccc3)ccc2S(=O)(=O)N([C@@H](C)CO)C[C@H]1C,inactive
20,C[C@H](CO)N1C[C@H](C)[C@H](CN(C)CC2CCCCC2)OCCCC[C@H](C)Oc2ccc(NC(=O)Nc3cccc4ccccc34)cc2C1=O,inactive

row,SMILES,outcome
1,CCCNC(=O)C[C@H]1CC[C@H]2[C@@H](COc3ccc(NC(=O)c4cc(F)cc(F)c4)cc3C(=O)N2C)O1,inactive
2,CC(=O)N1[C@H](CO)[C@@H](c2ccccc2)[C@H]1CN(CC(C)C)C(=O)c1ccccn1,inactive
3,Cc1cccc(NC(=O)Nc2ccc3c(c2)C(=O)N(C)[C@@H]2CC[C@H](CC(=O)NCc4ccccc4Cl)O[C@H]2CO3)c1,inactive
4,CN1C(=O)c2cc(NC(=O)C3CCOCC3)ccc2OC[C@H]2O[C@H](CC(=O)NCc3ccc4c(c3)OCO4)CC[C@@H]21,inactive
5,COc1cccc(-c2csc(N3CCN(CC(=O)Nc4ccc5c(c4)OCO5)CC3)n2)c1,inactive
6,CCCNC(=O)Nc1ccc2c(c1)C(=O)N(C)[C@@H]1CC[C@H](CC(=O)NCC3CCCCC3)O[C@H]1CO2,inactive
7,COCC(=O)N1[C@@H](CO)[C@@H]2c3ccccc3N(C(=O)c3cccnc3)C[C@@H]21,inactive
8,CC(C)(C)c1cc(NCCCn2ccnc2)n2ncc(-c3ccc(Cl)cc3)c2n1,inactive
9,CNC(=O)C[C@H]1CC[C@@H]2[C@H](COc3ccc(NC(=O)Nc4ccccc4OC)cc3C(=O)N2C)O1,inactive
10,COc1cc(-c2nnc3sc(C4CCCCC4)nn23)cc(OC)c1OC,inactive
11,CCC(=O)N1[C@H](CO)[C@H](c2ccccc2)[C@H]1CN(C(C)C)S(C)(=O)=O,inactive
12,CN1C(=O)c2cc(NC(=O)c3cccc(F)c3)ccc2OC[C@H]2O[C@H](CC(=O)O)CC[C@H]21,inactive
13,CO[C@H]1CN(C)C(=O)c2ccc(NS(C)(=O)=O)cc2OC[C@H](C)N(C(=O)CN(C)C)C[C@H]1C,inactive
14,CC(=O)N(C[C@@H]1N[C@@H](CO)[C@H]1c1ccc(-c2ccccc2)cc1)C(C)C,inactive
15,CN1C(=O)c2cc(NC(=O)c3cccc(F)c3)ccc2OC[C@@H]2O[C@H](CC(=O)O)CC[C@H]21,inactive
16,CCNC(=O)C[C@H]1CC[C@@H]2[C@@H](COc3ccc(NC(=O)c4cccc(C(F)(F)F)c4)cc3C(=O)N2C)O1,inactive
17,Cc1cc(CN(C)C(=O)c2cc(COc3ccc4ncccc4c3)on2)on1,inactive
18,c1cnc(N2CCN(Cc3c[nH]c4ccccc34)CC2)nc1,inactive
19,COCC(=O)N(C)C[C@@H]1[C@H](c2ccc(-c3ccccc3)cc2)[C@@H](CO)N1C(C)=O,inactive
